This is a sample that favours compounds with a hit; in the whole collection about 3% have one here.
SENP7 inh = SENP7 protease inhibitors, primary screen, biochemical, luminescence, uHTS | 330,000 tested, 1.5% active | Sentrin-specific protease 7 (Homo sapiens), Q9BQF6 | recombinant SENP7, Z-RLRGG-aminoluciferin luminescence, 40 min | AID 434973, 2010 | inhibition, % at 5 µM;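 active means inhibition above about 50% at the single test dose, limit read from the data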
Target sequence (Q9BQF6 706-1050 limits assumed): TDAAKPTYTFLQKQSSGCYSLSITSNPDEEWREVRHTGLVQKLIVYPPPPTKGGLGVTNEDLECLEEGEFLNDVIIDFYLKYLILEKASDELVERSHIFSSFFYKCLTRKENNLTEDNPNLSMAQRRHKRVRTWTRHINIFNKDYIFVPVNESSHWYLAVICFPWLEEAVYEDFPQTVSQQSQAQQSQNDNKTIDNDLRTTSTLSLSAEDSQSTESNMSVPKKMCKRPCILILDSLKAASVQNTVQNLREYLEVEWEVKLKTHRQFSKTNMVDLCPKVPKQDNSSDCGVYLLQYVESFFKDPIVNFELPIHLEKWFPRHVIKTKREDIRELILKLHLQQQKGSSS
SENP8 block-1 = human SENP8 protease inhibitors, primary screen, biochemical, fluorescence, Nedd8 protein substrate, uHTS; Sentrin-specific protease 8 (Homo sapiens), Q96LD8; recombinant SENP8; inhibition, % at 20 µM; 360,000 tested, 0.64% active; AID 602440, 2012; in the data active means inhibition mostly above about 40%, no sharp cut-off; inactive means mostly below about 27%
Target sequence (Q96LD8 whole entry, looked up): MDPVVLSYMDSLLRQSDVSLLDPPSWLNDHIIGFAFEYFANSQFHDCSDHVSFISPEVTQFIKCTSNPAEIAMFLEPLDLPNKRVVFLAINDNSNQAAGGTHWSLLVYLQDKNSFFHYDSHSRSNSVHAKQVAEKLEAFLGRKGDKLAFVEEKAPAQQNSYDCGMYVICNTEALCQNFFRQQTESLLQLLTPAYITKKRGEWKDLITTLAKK
PPC-1+TRAIL kill = compounds killing PPC-1 cancer cells with TRAIL present, primary screen, TRAIL potentiator project, ATPLite luminescence, uHTS. 220,000 tested, 0.41% active. cell killing (% activity), % at 4 µM or 5 µM. AID 1443, 2008. PPC-1 cells + TRAIL, ATPLite viability luminescence;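 active means cell killing above 50% in the first pass at 4 µM, then a duplicate retest at 5 µM averaging 50% or more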
SENP6 inh = SENP6 protease inhibitors, primary screen, biochemical, luminescence, uHTS | inhibition, % at 10 µM | Recombinant SENP6 catalytic domain, aminoluciferin luminescence | AID 2599, 2010 | 330,000 tested, 1.8% active | Sentrin-specific protease 6 (Homo sapiens), Q9GZR1;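 active means inhibition above about 50% at the single tested dose, limit read from the data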
SENP8 block-2 = SENP8 protease inhibitors, primary screen, biochemical, luminescence; Sentrin-specific protease 8 (Homo sapiens), Q96LD8; purified SENP8, Z-RLRGG-aminoluciferin cleavage; inhibition, % at 10 µM; 330,000 tested, 1.2% active; AID 2540, 2010; in the data active means inhibition above about 50%
TRAIL sens C8 = viability loss with TRAIL in NB7+C8 cells, primary screen, TRAIL sensitizer project, cell-based, ATPlite luminescence; 360,000 tested, 1% active; inhibition (viability loss, TRAIL sensitization), % at 10 µM;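 active means compounds causing at least 50% loss of cell viability in the single-dose screen, relative to plate controls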
SENP8 conf = SENP8 protease inhibitors, retest, confirmation, biochemical, luminescence, single concentration; inhibition, % at 12.5 µM; AID 488912, 2010; Recombinant SENP8, Z-RLRGG-aminoluciferin luminescence, 60 min; shares compounds with SENP7 inh; 6,200 tested, 40% active;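 active means mean inhibition across replicates above about 50%, limit read from the data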
SENP6 confirm = SENP6 protease inhibitors, confirmation, biochemical, luminescence, single concentration | shares compounds with SENP7 inh | 6,200 tested, 58% active | recombinant SENP6, Z-RLRGG-aminoluciferin luminescence | inhibition, % at 12.5 µM | AID 488915, 2010
SENP7 confirm = SENP7 protease inhibitors, retest, confirmation, biochemical, luminescence, single concentration; shares compounds with SENP7 inh; recombinant SENP7, Z-RLRGG-aminoluciferin luminescence, 40 min; inhibition, % at 12.5 µM; 6,200 tested, 69% active; AID 488917, 2010
Casp3 SENP sel = caspase-3 protease inhibitors, confirmation, selectivity assay for SENP inhibitor project, biochemical, single concentration | AID 488918, 2010 | inhibition, % at 12.5 µM | shares compounds with SENP7 inh | 6,200 tested, 60% active | purified caspase-3, Z-DEVD-aminoluciferin luminescence, 60 min;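 active means mean inhibition above about 50%, limit read from the data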
Luc interf = counter-screen for SENP inhibitors: luminescence interference. 6,200 tested, 39% active. Pre-incubated SENP8/Z-RLRGG-aminoluciferin, luciferase luminescence interference. shares compounds with SENP7 inh. inhibition, % at 12.5 µM;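 active means mean inhibition above about 50% when retested at one dose, limit read from the data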
Large screens that a line does not name were inactive (follow-up assays come after a bar, where shown).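 How the source made its calls, unless noted: active means mean inhibition above about 50% in the one-dose retest (limit read from the data); inactive means the rest.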

CN(C)/C=C(/C(=O)c1ccc(Cl)cc1)S(=O)(=O)c1ccc(Cl)cc1	none
CCc1ccc(NC(=O)CSc2nc3ccccc3c(=O)n2CCCC(=O)NCCCN2CCOCC2)cc1	none
O=C1c2ccccc2-c2nc3ccccc3cc21	SENP7 inh 90.0, SENP6 inh 90.8, SENP8 block-2 86.0 (no result: PPC-1+TRAIL kill) | SENP8 conf inactive | SENP6 confirm 87.9 | SENP7 confirm 99.3 | Casp3 SENP sel 86.0 | Luc interf 69.9
COc1ccc2oc(C(=O)NCCc3ccccc3)c(C)c2c1	SENP7 inh 88.4, SENP6 inh 89.5, SENP8 block-2 84.1 (no result: PPC-1+TRAIL kill) | SENP8 conf 92.9 | SENP6 confirm 92.5 | SENP7 confirm 100.0 | Casp3 SENP sel 85.5 | Luc interf 72.2
Cc1ccc(Sc2ccc(N)cn2)cc1	none
CCc1ccc(NC(=O)c2cnn(-c3ccccc3)c2C)cc1	SENP7 inh 76, SENP6 inh 59 | SENP8 conf inactive | SENP6 confirm inactive | SENP7 confirm 50 | Casp3 SENP sel 69 | Luc interf inactive
Cc1cccc(/C(N)=N/OC(=O)c2ccncc2)c1	SENP7 inh 92.4, SENP6 inh 89.0, SENP8 block-2 75.4 (no result: PPC-1+TRAIL kill) | SENP8 conf 78.9 | SENP6 confirm 84.2 | SENP7 confirm 95.8 | Casp3 SENP sel 91.9 | Luc interf 79.8
Cc1ccc(C)c(S(=O)(=O)C(C#N)c2nc3ccccc3nc2N2CCCC2)c1 (stereo not given)	SENP6 inh 70, SENP8 block-2 65 | SENP8 conf inactive | SENP6 confirm inactive | SENP7 confirm inactive | Casp3 SENP sel inactive | Luc interf inactive
c1ccc(-c2noc(-c3ccc4ccccc4c3)n2)nc1	SENP7 inh 100.0, SENP6 inh 97.3, SENP8 block-2 96.2, TRAIL sens C8 87.3 | SENP8 conf 93.7 | SENP6 confirm 98.7 | SENP7 confirm 101.0 | Casp3 SENP sel 97.4 | Luc interf 59.5
CC(C)C1/C(=N/O)CC(c2ccccc2)NC1c1ccccc1 (stereo not given)	none
Nc1nc(-c2ccccc2)[nH]c(=O)c1N=O	none
COc1ccc2cc3cc(C(=O)N4CCCC(C)C4)oc3nc2c1 (stereo not given)	SENP7 inh 83, SENP6 inh 80, SENP8 block-2 59 (no result: PPC-1+TRAIL kill) | SENP8 conf inactive | SENP6 confirm inactive | SENP7 confirm inactive | Casp3 SENP sel inactive | Luc interf inactive
C=CCn1c(O)c(N=NC(=S)Nc2ccccc2F)c2ccccc21	none
CCOc1cc(-c2c(C#N)c(N)nc3c2CCc2ccccc2-3)ccc1O	none
OCC[C@@H]1C[C@@H](O)[C@H](O)[C@]2(Cc3ccccc3O2)O1	none (no result: PPC-1+TRAIL kill)
O=C1CC(/C=C/c2ccc(Cl)cc2)=Nc2ccccc2N1	none
CCn1nc(C)c(/C=N/NC(=O)c2ccc3c(c2)c(C)c(C)n3Cc2ccccc2)c1C	none
Cn1c(N)c(S(=O)(=O)N2CCCC2)c(=O)n(C)c1=O	none (no result: PPC-1+TRAIL kill)
CCN1CCc2c(sc(NC(=S)NC(=O)c3ccccc3)c2C#N)C1	SENP6 inh 56 | SENP8 conf inactive | SENP6 confirm inactive | SENP7 confirm inactive | Casp3 SENP sel inactive | Luc interf inactive
Nc1nc2cc(Br)ccc2o1	none (no result: SENP7 inh, PPC-1+TRAIL kill, SENP6 inh, SENP8 block-2)
CCOc1cccc(/C=C2\NC(=S)N(c3ccccc3)C2=O)c1O	SENP7 inh 86.5, SENP6 inh 91.9, SENP8 block-2 91.0 | SENP8 conf 82.7 | SENP6 confirm 97.9 | SENP7 confirm 102.5 | Casp3 SENP sel 94.5 | Luc interf 68.9
COc1ccc(NC(=O)/C(C#N)=C/c2ccc(Br)o2)cc1	SENP7 inh 65.6 | SENP8 conf inactive | SENP6 confirm inactive | SENP7 confirm inactive | Casp3 SENP sel inactive | Luc interf inactive
CC(=O)N(C)c1ccc(N=Nc2c(C)[nH]n(C(N)=S)c2=O)cc1	SENP7 inh 85, SENP6 inh 78, SENP8 block-2 78 | SENP8 conf 86 | SENP6 confirm 87 | SENP7 confirm 98 | Casp3 SENP sel 96 | Luc interf 90
CCCC[C@@H]1C=C(C(=O)O)[C@H](c2ccc(Cl)c(Cl)c2)N1S(=O)(=O)c1ccc(C)cc1	none (no result: PPC-1+TRAIL kill)
COc1ccc(OCCNC(=O)c2ccc3nc(C)c(N(C)C(=O)CCc4ccccc4)n3c2)cc1	none (no result: SENP7 inh, PPC-1+TRAIL kill, SENP6 inh, SENP8 block-2)
Cn1cccc1C(=O)OCc1cc(Cl)cc2c1OCOC2	SENP7 inh 50.7, SENP6 inh 75.1 | SENP8 conf 70.2 | SENP6 confirm 72.1 | SENP7 confirm 90.0 | Casp3 SENP sel inactive | Luc interf 64.6
COc1cccc(N=Nc2c(N)[nH][nH]c2=O)c1	none
O=C(NCCc1nc(-c2ccc(F)cc2)no1)c1ccc(F)cc1	none (no result: PPC-1+TRAIL kill)
Cc1ccc(O)c(C2=Nc3ccccc3C2(C)C)c1	SENP7 inh 55.9, SENP6 inh 71.5 | SENP8 conf inactive | SENP6 confirm 63.8 | SENP7 confirm 88.6 | Casp3 SENP sel inactive | Luc interf inactive
Cc1cccc(/C=C/C(=O)c2ccc(N3CCOCC3)cc2)c1	SENP7 inh 92.4, SENP6 inh 89.1, SENP8 block-2 84.4 (no result: SENP8 block-1, TRAIL sens C8) | SENP8 conf inactive | SENP6 confirm inactive | SENP7 confirm inactive | Casp3 SENP sel 55.2 | Luc interf 80.2
N/C(=N\OC(=O)c1cccc(Cn2cc(C(F)(F)F)ccc2=O)c1)c1ccccc1	none
c1ccc2c(c1)Cc1cc3ccccc3nc1-2	SENP7 inh 95.1, SENP6 inh 98.1, SENP8 block-2 91.9 (no result: PPC-1+TRAIL kill) | SENP8 conf inactive | SENP6 confirm 94.9 | SENP7 confirm 100.3 | Casp3 SENP sel 92.2 | Luc interf inactive
